Sampled rows, rich in hits. Any-hit rate of the full collection: about 2.4%.
POLH inh: blocks human DNA polymerase eta activity; Q9Y253; recombinant Pol eta, fluorescent DNA replication assay; Potency, µM (highest dose often 114 µM), for the others: at the top dose activity change, negative = inhibition, usual class: inhibitors; hit rate 1.2% among 390,000; AID 588591; also: % is scaled to controls: 0 for no effect and ±100 for the full control effect
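Fluorescent replication assay: 50 nM final substrate added after a 15 min room-temperature compound preincubation with 10 nM enzyme. Signal taken at 0 min and again at 10 min.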
TDP1 block: blocks human tyrosyl-DNA phosphodiesterase 1; Q9NUW8; recombinant TDP1, AlphaScreen DNA substrate cleavage; Potency, µM (highest dose often 130 µM), without a hit: top-dose activity change, negative = inhibition, hits mostly inhibitors; hit rate 0.28% among 350,000; also: % is scaled to controls: 0 for no effect and ±100 for the full control effect; nearly all actives have a fitted effect of over 40% in size
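Steps: enzyme plus compound, 15 min RT; add biotin/phosphotyrosine-FITC oligonucleotide (15 nM final), react 5 min; add donor/acceptor beads (10 ug/ml final), 10 min; read AlphaScreen. Tdp1 at 1 nM final.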
POLB inh: blocks human DNA polymerase beta activity; P06746; hit rate 1.3% among 340,000; Potency, µM (top dose mostly 114 µM), inactives show top-dose activity change, negative = inhibition, most hits filed as inhibitors; AID 485314; Pol beta primer extension/strand displacement, fluorescence kinetic; also: % is scaled to controls: 0 for no effect and ±100 for the full control effect
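10 nM enzyme + cpd, 15 min RT; start with substrate 50 nM final; read 0 min and after 10 min RT. Corrected, normalized data; 4-parameter Hill curve fit.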
POLK inh: DNA polymerase kappa (human) inhibition | Q9UBT6 | purified Pol kappa, fluorescent DNA synthesis assay, 10 min | Potency, µM (highest dose often 107 µM), for inactives: at the top dose activity, negative = inhibition, most hits filed as inhibitors | hit rate 0.53% among 400,000; also: % is scaled to controls: 0 for no effect and ±100 for the full control effect
Target sequence (Q9UBT6 whole entry, looked up): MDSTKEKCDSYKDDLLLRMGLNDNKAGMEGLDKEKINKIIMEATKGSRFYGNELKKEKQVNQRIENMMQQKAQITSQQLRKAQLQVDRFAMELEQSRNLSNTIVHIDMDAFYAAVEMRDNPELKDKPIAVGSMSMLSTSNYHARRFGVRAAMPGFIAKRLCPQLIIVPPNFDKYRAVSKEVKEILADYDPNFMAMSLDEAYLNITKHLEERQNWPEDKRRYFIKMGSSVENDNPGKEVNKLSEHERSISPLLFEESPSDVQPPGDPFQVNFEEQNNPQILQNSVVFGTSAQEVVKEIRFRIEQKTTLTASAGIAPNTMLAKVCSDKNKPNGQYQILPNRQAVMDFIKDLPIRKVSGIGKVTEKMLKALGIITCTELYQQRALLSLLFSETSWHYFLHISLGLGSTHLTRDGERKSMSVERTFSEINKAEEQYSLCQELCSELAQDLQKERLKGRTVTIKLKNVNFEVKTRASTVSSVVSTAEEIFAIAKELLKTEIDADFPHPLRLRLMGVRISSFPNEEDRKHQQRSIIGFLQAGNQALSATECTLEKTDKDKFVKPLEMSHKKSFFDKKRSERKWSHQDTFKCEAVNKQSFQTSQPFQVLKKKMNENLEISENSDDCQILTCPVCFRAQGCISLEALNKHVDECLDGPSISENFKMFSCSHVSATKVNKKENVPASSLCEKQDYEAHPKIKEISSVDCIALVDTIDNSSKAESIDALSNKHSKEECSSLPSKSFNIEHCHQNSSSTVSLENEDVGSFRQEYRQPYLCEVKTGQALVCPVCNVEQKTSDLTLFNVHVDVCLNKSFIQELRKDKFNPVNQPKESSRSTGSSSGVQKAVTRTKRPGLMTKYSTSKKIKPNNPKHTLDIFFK
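Activity was followed as the change in fluorescence between reads at 0 and 10 min after starting the reaction with 50 nM substrate. Beforehand, 10 nM polymerase had been preincubated with compound for 15 min at room temperature.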
Pol iota inh: inhibitors of human DNA polymerase iota; Q9UNA4; Pol iota fluorescent replication assay, 10 min; Potency, µM (top dose mostly 115 µM), without a hit: top-dose activity, negative = inhibition, usual class: inhibitors; hit rate 1% among 390,000
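Fluorescent replication assay read twice, at 0 min and 10 min after adding 50 nM (final) substrate. Enzyme (10 nM) and compounds were first incubated 15 min at room temperature; enzyme-free buffer wells were negative controls.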
* = called active by the depositor; ? = inconclusive; / = no result given; [ ] = dose if it differs, or a comment. Calls follow the shape of the dose curve; as a rule, active = well fitted curve in the direction sought with a large enough effect; inconclusive = small, poorly fitted or top-dose-only effect, or another doubt; inactive = no such curve, though single readings can be large; an effect the other way counts as inactive or inconclusive. Potency is read from the fitted curve at half-maximal effect.

SMILES | POLH inh | TDP1 block | POLB inh | POLK inh | Pol iota inh
O=C(Cc1ccc(S(=O)(=O)N2CCOCC2)s1)NCC(=O)Nc1ccccc1Br | -3% | 1% | / | 3% | 30%
C[C@@H]1C[C@@H]2OC(=O)[C@]3(C)[C@H]2[C@@H](OC3(C)O)[C@]2(C)C(=O)C=C[C@H]12 (some centres undefined) | -7% | -2% | ? | -6% | ?
O=C(CSCc1c(F)cccc1Cl)NCCSCc1ccco1 | 1% | 3% | 25µM* | -25% | -16%
Cc1ccc(C(=O)OCC(=O)NCc2ccccc2)s1 | 1% | / | / | / | /
CCOC(=O)c1ccccc1Nc1cn(C(C)=O)c2ccccc12 | -3% | 0% | 3% | -1% | 24%
O=C(CN1C(=O)S/C(=C\c2ccccc2)C1=O)Nc1cc([N+](=O)[O-])ccc1O | 79µM* | 10% | -1% | 0% | -21%
COc1cc(/C=C2/C(=N)N3C(=NC2=O)SN=C3S(=O)(=O)C(C)C)ccc1OC(=O)c1ccco1 | 79µM* | 5% | 1% | -14% | ?
Cc1cc(C(=O)N2CCN(S(=O)(=O)c3ccccc3C#N)CC2)c(C)o1 | -25% | 1%[56.1 µM] | / | -15% | 31%
COc1cc2c(cc1OC)C(c1ccccc1)=NCC2 | -6% | 6% | 28% | -6% | 157%
O=C(NC1CCCCC1)N1CCN(Cc2ccco2)CC1 | -21% | 0% | 1% | 0% | 82%
Nc1cc(C(=O)O)c(N)c2c1C(=O)c1ccccc1C2=O | 20µM* | 2% | ? | ? | 20µM*
Cc1ccc(C2=NN(C(=O)CCC(=O)O)C(c3cn(-c4ccccc4)nc3-c3ccc(C)cc3)C2)cc1 (centres undefined) | ? | ? | 22µM* | -5%[60.1 µM] | 1%
Cc1ccc(C)c(NC(=O)CN(C)C(=O)c2ccncc2)c1 | -7% | 2%[56.1 µM] | 25% | 6% | 24%
CCOC(=O)C1CCN(c2ncnc3c2c(-c2ccccc2)cn3-c2ccc(Cl)cc2)CC1 | -19% | 0% | 33% | -9%[60.1 µM] | 11%
C=CCOc1c(OC)cc(/C=N/Nc2cccc(C(=O)O)c2)c(Br)c1Br | ? | 3% | 50µM* | ? | -16%
Cc1cnc(NC(=O)C2COc3ccccc3O2)s1 (centres undefined) | ? | -6% | 50µM* | ? | ?
O=C1C(=Cc2ccco2)C(=O)c2ccccc21 | ? | 3% | ? | ? | ?
O=c1cc(-c2ccc(O)cc2)oc2ccccc12 | -2% | / | 28µM* | 0% | 30%
COCCCNC(=O)c1ccc(Cn2c(=O)c3ccccc3n(CC(=O)Nc3c(C)cccc3C)c2=O)cc1 | -11% | 5% | 50µM* | -32% | 89µM*
O=C(Nc1ccc(C2=NCCN2)cc1)c1ccc(C(=O)Nc2ccc(C3=NCCN3)cc2)c([N+](=O)[O-])c1 | ? | -4% | 2.2µM* | 45µM* | 10µM*
O=C(OCC#CCSc1nnc(-c2cccc3ccccc23)o1)c1ccc(OC(F)(F)F)cc1 | / | -8% | / | / | /
CCNc1nc(NCC)n2c(SCC(=O)Nc3ccc(C)c(C)c3)nnc2n1 | -12% | -8% | / | -38% | ?
C=C1[C@@H](O)[C@H](CC(C)C)N(Cc2ccccc2Br)S1(=O)=O | 50µM* | / | / | 6% | 2%
Cc1ccc(C2CC(=O)N3CN(c4ccc(Br)cc4)CSC3=C2C#N)o1 (centres undefined) | 4% | -7% | 32µM* | -7% | ?
COc1cc(CNc2ccc(O)cc2)cc(Br)c1OCc1ccccc1 | ? | 5% | -1% | -15% | 16µM*
SMILES | POLH inh | TDP1 block | POLB inh | POLK inh | Pol iota inh
O=C(O)c1cccc(NC(=O)c2cn(-c3ccccc3)nc2-c2ccc([N+](=O)[O-])cc2)c1 | -2% | -14% | ? | -18% | 0%
O=S(=O)(N=C1C=CC(=NS(=O)(=O)c2ccccc2)c2ccccc21)c1ccccc1 | 50µM* | / | / | / | /
O=C(Cc1cccs1)Nc1nnc(SCc2ccc(C(F)(F)F)cc2)s1 | ? | 1% | ? | -17% | 6%
CC(=O)Nc1cccc(S(=O)(=O)N2CCCN(S(=O)(=O)c3ccc4c(c3)OCCO4)CC2)c1 | / | 1% | / | / | /
C=CCNc1nc(C(=O)OCC(=O)Nc2ccc(S(N)(=O)=O)cc2)cs1 | 56µM* | -2%[0.505 µM] | / | -27% | 28µM*
CC1CCN(CC(=O)Nc2ccc(S(=O)(=O)N3CCC(C)CC3)cc2)CC1 | -25% | / | -3% | -4% | 45%
COc1cc2c(cc1OC)C1O[C@](CCCCN3C(=O)c4ccccc4C3=O)(C2)Oc2c1c(=O)oc1ccc(F)cc21 | / | / | 3.5µM* | / | /
O=C(CSC(=S)N1CCCC1)Nc1cc2c(cc1Br)OCCO2 | -19% | 4%[56.1 µM] | 8% | 1% | 15%
C=CCn1c(SCC(=O)c2ccc(O)c(O)c2)nnc1-c1cccc(Cl)c1 | 16µM* | 0% | / | 40µM* | ?
N#Cc1ccccc1CSc1nc2ccc(NC(=O)c3ccccc3C(=O)O)cc2s1 | ? | 5% | ? | -15% | 10%
Oc1c(/C=N/c2ccccn2)sc2ccccc12 | -17% | 11% | 22µM* | -15% | 18%
O=S(=O)(Nc1cccc2cccnc12)c1ccc(Br)s1 | / | 20% | / | / | /
O=C(/C=C/c1cccs1)Nc1scc(-c2ccccc2)c1C(=O)O | 79µM* | 32µM* | ? | -19% | 2.5µM*
O=C(Cc1ccc(S(=O)(=O)N2CCCC2)s1)N1CCN(c2ccccc2)CC1 | -9% | / | 32µM* | 0% | 55%
O=C(CSC(=S)N1CCCC1)c1cc(Br)cc(Br)c1O | ? | 2% | 50µM* | ? | ?
O=C(O)C1C2C=CC(C2)C1C(=O)N1CCc2ccccc21 (centres undefined) | 8% | 9% | -2% | 0% | 0%
COc1ccccc1N(C(C)=O)C1=C(Cl)C(=O)c2ccccc2C1=O | 50µM* | / | / | / | /
O=C(Nc1nnc(Cc2ccc(Cl)cc2)s1)C1CCN(C(=O)c2ccco2)CC1 | / | / | / | 7% | 4%
COc1ccc(CCNC(=O)CCCCn2c(=O)c3ccccc3n(Cc3ccccc3Cl)c2=O)cc1OC | -6% | 2% | -1% | -9% | -2%
S=C(NCCc1ccccc1)N1CCN(C(c2ccccc2)c2ccccc2)CC1 | -9% | 1% | 89µM* | -3% | -6%
O=c1c(Cl)c(Cl)cnn1Cc1nnc(-c2ccccc2Br)o1 | 79µM* | 3% | 40µM* | -17% | ?
O=C(NCc1ccco1)c1c(F)c(F)c(F)c(C(=O)NCc2ccco2)c1F | 45µM* | 0% | ? | ? | -17%

Bioassay records as filed in PubChem.
